About 21,000 targets were measured; listed, in parts, are those with the largest changes and a random draw of the rest.
What follows are targets tested with CC1Cc2ccccc2N1C(=O)C1CCCN(C1)C(=O)CCl (mixture of isomers) [TRIM25 ligand 11 (diastereomer mixture)] (assay: probe-labelled cysteine peptide fold change vs DMSO (competition) (log2 fold change); higher = less target engagement (more negative = stronger competition)). Conditions: 10 µM; THP-1; incubation time: 4 h.
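Also: competitive chemoproteomic profiling in live THP-1 cells with an iodoacetamide desthiobiotin (IA-DTB) probe, comparing probe-labelled peptide intensities in compound-treated cells against DMSO-treated controls.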

Sequence of UniProt Q9BTW9 (Q9BTW9 whole entry, looked up): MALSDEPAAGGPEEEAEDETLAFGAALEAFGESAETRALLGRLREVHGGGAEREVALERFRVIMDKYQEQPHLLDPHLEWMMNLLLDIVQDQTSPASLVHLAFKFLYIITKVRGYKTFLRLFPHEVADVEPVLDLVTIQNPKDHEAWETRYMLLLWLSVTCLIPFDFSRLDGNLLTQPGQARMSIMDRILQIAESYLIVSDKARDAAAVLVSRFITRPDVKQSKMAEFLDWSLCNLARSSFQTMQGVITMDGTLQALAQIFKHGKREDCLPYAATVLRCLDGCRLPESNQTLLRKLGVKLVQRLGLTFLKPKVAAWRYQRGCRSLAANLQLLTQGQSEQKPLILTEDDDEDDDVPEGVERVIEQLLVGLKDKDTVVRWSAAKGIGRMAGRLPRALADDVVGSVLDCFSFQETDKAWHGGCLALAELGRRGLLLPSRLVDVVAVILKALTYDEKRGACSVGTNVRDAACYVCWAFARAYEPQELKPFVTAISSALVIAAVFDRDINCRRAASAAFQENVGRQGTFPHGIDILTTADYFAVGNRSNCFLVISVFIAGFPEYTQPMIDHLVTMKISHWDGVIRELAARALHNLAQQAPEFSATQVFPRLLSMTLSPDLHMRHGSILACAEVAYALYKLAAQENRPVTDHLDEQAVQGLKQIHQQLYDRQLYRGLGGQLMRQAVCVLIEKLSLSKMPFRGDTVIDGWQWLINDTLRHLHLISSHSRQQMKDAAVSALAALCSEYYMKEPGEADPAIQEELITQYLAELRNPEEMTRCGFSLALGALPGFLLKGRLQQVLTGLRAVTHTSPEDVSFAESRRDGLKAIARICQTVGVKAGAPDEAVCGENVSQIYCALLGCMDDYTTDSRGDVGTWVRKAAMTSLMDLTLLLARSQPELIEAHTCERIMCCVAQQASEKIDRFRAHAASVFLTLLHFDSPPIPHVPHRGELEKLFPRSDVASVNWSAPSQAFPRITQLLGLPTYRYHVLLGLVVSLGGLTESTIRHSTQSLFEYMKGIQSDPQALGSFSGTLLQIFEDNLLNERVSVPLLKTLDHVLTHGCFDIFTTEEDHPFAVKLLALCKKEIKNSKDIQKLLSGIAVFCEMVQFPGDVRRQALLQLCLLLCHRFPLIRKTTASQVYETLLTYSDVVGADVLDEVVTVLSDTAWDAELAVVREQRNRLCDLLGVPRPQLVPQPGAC
Sequence of UniProt Q02880 (Q02880 whole entry, looked up): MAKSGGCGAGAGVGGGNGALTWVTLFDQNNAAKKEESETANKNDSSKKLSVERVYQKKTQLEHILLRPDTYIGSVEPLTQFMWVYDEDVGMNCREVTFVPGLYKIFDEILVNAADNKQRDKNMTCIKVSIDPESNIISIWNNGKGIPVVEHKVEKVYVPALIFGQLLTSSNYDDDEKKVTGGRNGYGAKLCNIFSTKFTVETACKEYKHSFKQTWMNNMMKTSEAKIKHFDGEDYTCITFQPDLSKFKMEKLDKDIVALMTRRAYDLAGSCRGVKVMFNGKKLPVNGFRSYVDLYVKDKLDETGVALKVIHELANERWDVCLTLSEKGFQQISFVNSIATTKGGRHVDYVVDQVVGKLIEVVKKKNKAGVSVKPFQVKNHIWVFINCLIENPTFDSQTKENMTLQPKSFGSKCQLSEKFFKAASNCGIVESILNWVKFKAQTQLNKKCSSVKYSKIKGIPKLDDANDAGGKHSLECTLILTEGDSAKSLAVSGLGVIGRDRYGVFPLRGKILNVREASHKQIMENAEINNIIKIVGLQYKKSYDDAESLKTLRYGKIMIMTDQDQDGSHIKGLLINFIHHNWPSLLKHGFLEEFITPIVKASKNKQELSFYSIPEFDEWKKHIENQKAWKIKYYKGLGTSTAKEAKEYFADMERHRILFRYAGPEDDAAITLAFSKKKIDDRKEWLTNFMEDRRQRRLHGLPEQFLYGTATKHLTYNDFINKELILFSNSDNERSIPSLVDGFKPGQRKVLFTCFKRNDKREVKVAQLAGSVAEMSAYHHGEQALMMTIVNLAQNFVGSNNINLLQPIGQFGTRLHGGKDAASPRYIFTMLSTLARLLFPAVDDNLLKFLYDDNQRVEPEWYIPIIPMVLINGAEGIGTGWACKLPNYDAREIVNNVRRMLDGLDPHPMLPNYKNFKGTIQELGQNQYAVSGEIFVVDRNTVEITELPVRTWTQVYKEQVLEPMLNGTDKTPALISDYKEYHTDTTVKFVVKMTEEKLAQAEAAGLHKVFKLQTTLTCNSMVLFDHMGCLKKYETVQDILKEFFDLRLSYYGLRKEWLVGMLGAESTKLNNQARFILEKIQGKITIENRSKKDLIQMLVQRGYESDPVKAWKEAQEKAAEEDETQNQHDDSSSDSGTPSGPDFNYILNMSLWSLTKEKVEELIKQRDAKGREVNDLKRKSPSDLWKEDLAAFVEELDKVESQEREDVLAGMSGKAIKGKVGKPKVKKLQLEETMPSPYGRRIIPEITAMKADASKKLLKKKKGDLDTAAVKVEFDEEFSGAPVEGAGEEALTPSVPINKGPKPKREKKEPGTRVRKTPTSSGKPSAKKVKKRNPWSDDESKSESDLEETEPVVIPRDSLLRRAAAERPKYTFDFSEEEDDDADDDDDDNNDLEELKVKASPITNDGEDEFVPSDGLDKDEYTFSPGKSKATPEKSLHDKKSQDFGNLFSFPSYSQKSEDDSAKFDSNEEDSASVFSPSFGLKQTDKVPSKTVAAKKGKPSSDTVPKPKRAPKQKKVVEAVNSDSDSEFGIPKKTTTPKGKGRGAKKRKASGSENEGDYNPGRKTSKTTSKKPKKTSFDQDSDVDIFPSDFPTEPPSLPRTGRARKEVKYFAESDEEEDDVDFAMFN
Sequence of UniProt Q8TE77 (Q8TE77 whole entry, looked up): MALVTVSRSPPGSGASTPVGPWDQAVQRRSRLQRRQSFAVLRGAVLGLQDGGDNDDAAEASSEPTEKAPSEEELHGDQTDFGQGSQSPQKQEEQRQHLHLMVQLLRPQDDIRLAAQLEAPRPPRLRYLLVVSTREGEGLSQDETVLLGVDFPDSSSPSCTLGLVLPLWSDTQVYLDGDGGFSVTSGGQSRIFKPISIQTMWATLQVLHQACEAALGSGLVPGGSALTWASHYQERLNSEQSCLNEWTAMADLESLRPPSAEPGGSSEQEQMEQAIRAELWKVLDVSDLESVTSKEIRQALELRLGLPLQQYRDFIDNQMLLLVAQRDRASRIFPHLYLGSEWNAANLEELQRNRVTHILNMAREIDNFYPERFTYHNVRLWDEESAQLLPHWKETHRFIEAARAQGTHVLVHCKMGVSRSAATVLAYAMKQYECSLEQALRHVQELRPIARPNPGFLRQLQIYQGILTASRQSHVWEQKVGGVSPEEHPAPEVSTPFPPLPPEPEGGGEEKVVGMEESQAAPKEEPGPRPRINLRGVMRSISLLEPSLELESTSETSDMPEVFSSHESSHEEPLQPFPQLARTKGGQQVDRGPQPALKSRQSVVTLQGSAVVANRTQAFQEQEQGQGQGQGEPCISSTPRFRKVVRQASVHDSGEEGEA
Sequence of UniProt Q8NI27 (Q8NI27 whole entry, looked up): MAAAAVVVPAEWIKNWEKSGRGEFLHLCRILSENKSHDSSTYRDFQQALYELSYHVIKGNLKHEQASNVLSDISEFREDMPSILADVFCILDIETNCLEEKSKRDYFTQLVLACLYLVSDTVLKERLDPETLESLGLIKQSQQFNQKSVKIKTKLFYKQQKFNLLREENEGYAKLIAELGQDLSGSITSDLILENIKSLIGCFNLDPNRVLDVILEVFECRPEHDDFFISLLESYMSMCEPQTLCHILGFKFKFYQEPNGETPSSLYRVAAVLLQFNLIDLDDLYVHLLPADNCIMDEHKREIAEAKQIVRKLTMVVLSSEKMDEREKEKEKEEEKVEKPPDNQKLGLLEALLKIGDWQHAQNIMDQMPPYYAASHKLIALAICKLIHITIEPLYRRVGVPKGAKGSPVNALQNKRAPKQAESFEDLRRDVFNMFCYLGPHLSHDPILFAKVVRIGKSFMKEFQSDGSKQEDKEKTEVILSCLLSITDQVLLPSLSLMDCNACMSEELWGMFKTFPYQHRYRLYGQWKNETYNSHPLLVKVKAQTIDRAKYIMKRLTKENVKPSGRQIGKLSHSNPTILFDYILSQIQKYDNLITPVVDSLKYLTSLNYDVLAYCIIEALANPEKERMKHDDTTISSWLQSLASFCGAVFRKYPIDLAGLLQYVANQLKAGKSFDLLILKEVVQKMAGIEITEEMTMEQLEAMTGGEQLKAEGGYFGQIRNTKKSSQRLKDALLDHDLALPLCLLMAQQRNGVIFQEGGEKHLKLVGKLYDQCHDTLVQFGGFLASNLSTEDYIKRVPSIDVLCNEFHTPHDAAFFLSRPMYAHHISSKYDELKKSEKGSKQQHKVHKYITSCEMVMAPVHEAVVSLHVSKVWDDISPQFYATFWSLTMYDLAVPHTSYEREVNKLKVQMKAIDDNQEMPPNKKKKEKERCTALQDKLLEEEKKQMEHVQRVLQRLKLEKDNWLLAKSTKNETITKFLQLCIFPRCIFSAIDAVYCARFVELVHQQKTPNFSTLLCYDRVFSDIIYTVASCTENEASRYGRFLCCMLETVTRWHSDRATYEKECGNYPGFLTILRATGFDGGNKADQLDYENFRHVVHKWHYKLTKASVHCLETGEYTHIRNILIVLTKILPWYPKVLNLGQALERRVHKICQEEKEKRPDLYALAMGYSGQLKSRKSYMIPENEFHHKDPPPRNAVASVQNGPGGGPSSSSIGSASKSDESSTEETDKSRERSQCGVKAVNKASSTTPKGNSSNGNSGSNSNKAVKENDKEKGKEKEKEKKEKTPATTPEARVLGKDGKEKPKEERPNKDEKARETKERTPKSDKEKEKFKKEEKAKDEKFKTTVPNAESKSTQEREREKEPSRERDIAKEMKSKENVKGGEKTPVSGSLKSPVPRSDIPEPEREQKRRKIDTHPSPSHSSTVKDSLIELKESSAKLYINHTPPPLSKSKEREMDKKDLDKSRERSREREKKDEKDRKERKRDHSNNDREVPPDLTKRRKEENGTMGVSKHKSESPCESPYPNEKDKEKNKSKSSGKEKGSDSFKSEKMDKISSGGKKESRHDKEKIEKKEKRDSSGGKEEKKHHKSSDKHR

Target	probe-labelled cysteine peptide fold change
TIAL1_Q01085_205+209_NCTVYCGGIASGLTDQLMR (UniProt Q01085)	0.161
THBS1_P07996_754_IPDDRDNCPFHYNPAQYDYDRDDVGDR (UniProt P07996)	0.813
TLE1_Q04724_47_IKEEFQFLQAQYHSLKLECEK<|>TLE2_Q04725_46_IKEEFQFLQAQYHSLKLECEK (UniProt Q04725+Q04724)	-0.573
TBCD_Q9BTW9_457_GACSVGTNVR (UniProt Q9BTW9)	0.145
TET3_O43151_1381_GKPWSPCK (UniProt O43151)	-0.294
THOC2_Q8NI27_743_DALLDHDLALPLCLLMAQQR (UniProt Q8NI27)	0.0629
TDRD7_Q8NHU6_284_EDLNQGILQQFEHWPHICTVEK (UniProt Q8NHU6)	0.0148
TADA2B_Q86TJ2_32+35_CTECQDIELCPECFSAGAEIGHHR (UniProt Q86TJ2)	0.502
TOP2B_Q02880-2_7_SGGCGAGAGVGGGNGALTWVNNAAK (UniProt Q02880)	-0.0783
SSH3_Q8TE77_634_TQAFQEQEQGQGQGQGEPCISSTPR (UniProt Q8TE77)	-0.0571
TMEM94_Q12767_381_CIWGHFLR (UniProt Q12767)	-0.00858
SUCLG1_P53597_172_LIGPNCPGVINPGECK (UniProt P53597)	-0.0627
TGFBRAP1_Q8WUH2_32_VNIECVECCGR (UniProt Q8WUH2)	-0.0319
SUPT16H_Q9Y5B9_574_INFYCPGSALGR (UniProt Q9Y5B9)	0.121
TCEAL3_Q969E4_44_TECEGKREDEGEPGDEGQLEDEGSQEK (UniProt Q969E4)	-0.32
